Inconclusive results are not listed. Entries that show only a call come without a potency. A number with no mark means an inactive call. Activity calls are given as the source filed them. The call rests on the fitted dose curve; in most records, active means well fitted cell-killing curve with a large enough effect in the repeat runs; inconclusive means weak or mixed curves, or effect the other way; inactive means no such curve, though single readings can be large or run the other way.
Potency means the concentration at half of the fitted maximal effect.

A short description of this test: qHTS assay to identify small molecule agonists of the estrogen receptor alpha (ER-alpha) signaling pathway in the presence of an antagonist - cell viability counter screen (AID 1259386).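 Further: cells exposed to compounds for 22 h at 37 °C before the viability read; nearly all actives have a fitted effect of over 30% in size.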 Conditions: VM7Luc4E2 viability, CellTiter-Fluor fluorescence, 22 h; series mostly up to 92.4 µM. The source says:
National Center for Advancing Translational Sciences [NCATS]
NIH Chemical Genomics Center [NCGC]
U.S. Environmental Protection Agency [EPA]
National Institutes of Environmental Health Sciences [NIEHS]
National Toxicology Program [NTP]
U.S. Food and Drug Administration [FDA]
Estrogen receptor (ER), a member of nuclear hormone receptor plays an important role in development, metabolic homeostasis and reproduction. Two subtypes of ER, ER-alpha and ER-beta, have similar expression patterns with some uniqueness in both types. Endocrine disrupting chemicals (EDCs) and their interactions with steroid hormone receptors like ER causes disruption of normal endocrine function. Therefore, it is important to understand the effect of environmental chemicals in ER signaling pathway. For identifying ER agonists, VM7Luc4E2 cell line has been used in the current assay.
VM7Luc4E2 cell line (provided by Denison MS, University of California) endogenously expresses full-length ER-alpha and is stably transfected with a plasmid containing four estrogen responsive elements (ERE) upstream of a luciferase reporter gene. This current screening for measuring luciferase reporter gene activity using VM7Luc4E2 cells against Tox21 10K library collection is a confirmation study on agonist mode screening in presence of ER-antagonist (ICI-182,780) at 10.0nM final concentration. The cytotoxicity of the compounds was tested in parallel by measuring the cell viability using CellTiter-Fluor assay system (Promega, Madison, WI) in the same wells.
Tox21 Assay Protocol Summary:
VM7Luc4E2 cells were cultured in phenol red free assay medium containing 10% charcoal stripped FBS for 5 days prior to the assay. The cells were dispensed at 4,000 cells in 4uL of assay medium per well into white wall/solid-bottom 1536-well plates (Corning Life Sciences, Corning, NY) using a Multidrop Combi (Thermo Fisher Scientific Inc., Waltham, MA) dispenser. After the assay plates were incubated at 37C and 5% CO2 for 24hr, 1uL of 10.0nM (final concentration) ICI-182,780 or assay buffer was added using two separate tips of Flying Reagent Dispenser (FRD, Aurora Discovery, San Diego, CA). Then 23nL of compounds dissolved in DMSO at 15 concentrations and positive controls or DMSO only was transferred to the assay plates by a Pintool station (Wako, San Diego, CA). The assay plates were incubated at 37C and 5% CO2 for 22hr. After 21hr incubation at 37C, 1uL/well CellTiter-Fluor reagent (Promega Corporation, Madison, WI) was added to each well using FRD and after 1hr incubation at 37C and 5% CO2, the fluorescence signal was measured on ViewLux plate reader (PerkinElmer, Shelton, CT).
A general note: Quantitative high-throughput screening tests each substance at several concentrations.
Consider `CC(=O)OC1CCCCC1`, for which the Potency result is “inactive”.

Turning to `C=CC(=O)OCCN(CC)CC`, the Potency result is “inactive”.

In the case of `CCCCN(CCCC)CCC(O)c1cc2c(Cl)cc(Cl)cc2c2cc(C(F)(F)F)ccc12` (stereo not given), the Potency result was “inactive”.

`CC(C)=CCCC(C)CCOC(=O)C(C)C` (stereo not given): the Potency result was “inactive”.

For `CCCCOCC`, the Potency result is “inactive”.

With `O=C(Oc1ccccc1)c1cccc(C(=O)Oc2ccccc2)c1`, the Potency result was “inactive”.

As for `N[C@@H](CSSC[C@H](N)C(=O)O)C(=O)O`, the activity change, negative = cytotoxicity was 7.62% [at 0.349 µM].

Regarding `CC(C)(c1cc(Br)c(OCCO)c(Br)c1)c1cc(Br)c(OCCO)c(Br)c1`, the Potency is 53.3 µM (active).

With `O=C1NC2CCCCN2C12CCN(CCCN1c3ccccc3CCc3ccc(Cl)cc31)CC2` (stereo not given), the Potency was 29.8 µM (active).

As for `COc1ccccc1C=O`, the Potency result was “inactive”.

As for `O=C(O)c1cccc(Cl)n1`, the Potency result was “inactive”.

As for `CN(C)CCCN1c2ccccc2CCc2ccccc21`, the Potency result was “inactive”.

Regarding `CCCCCCC(C)OC(=O)COc1nc(F)c(Cl)c(N)c1Cl` (stereo not given), the Potency result was “inactive”.

With `C/C=C/C(=O)Oc1c(CCCCCC(C)C)cc([N+](=O)[O-])cc1[N+](=O)[O-]`, the Potency was 9.69 µM (active).

As to `CCCCCCCCC(C)=O`, the Potency result was “inactive”.

On to `c1ccc(Sc2ccccc2)cc1`, for which the Potency result is “inactive”.

For `C[C@@]12C(=O)OC(=O)[C@]1(C)C1CCC2O1`, the Potency result is “inactive”.

With `CCN(CC)CCCN(c1ccccc1)C1Cc2ccccc2C1`, the Potency entry was “inactive”.

Take `Cc1cccc(C)n1`: the Potency entry is “inactive”.

`CO[C@H]1C=CO[C@@]2(C)Oc3c(C)c(O)c4c(O)c(cc(O)c4c3C2=O)NC(=O)/C(C)=C\C=C/[C@H](C)[C@H](O)[C@@H](C)[C@@H](O)[C@@H](C)[C@H](OC(C)=O)[C@@H]1C`: the Potency is 38.8 µM (active).

Regarding `O=S(O)O`, the activity change, negative = cytotoxicity was 0.0003% [at 19 µM].

With `C/C=C/c1ccc(OC)c(OC)c1`, the Potency entry is “inactive”.

With `CCCCCCCCCCCCCc1ccccc1`, the Potency entry is “inactive”.

For the molecule `C=CCCCCCCC=C`, the Potency result is “inactive”.

Take `CCCCOc1ccc(C(=O)CCN2CCCCC2)cc1`: the Potency entry was “inactive”.

For `CNCC[C@H](Oc1cccc2ccccc12)c1cccs1`, the Potency entry is “inactive”.

Take `O=S(=O)(O)CCCN1CCOCC1`: the Potency entry is “inactive”.

Consider `C=C(C)CCCC`, for which the Potency entry is “inactive”.

For the molecule `O=C(Nc1ccc(Cl)c(Cl)c1)c1cc(Cl)cc(Cl)c1O`, the Potency was 7.7 µM (active).

`C[Si](C)O[Si](C)C`: the Potency entry was “inactive”.

For the molecule `CC(=O)OC(OC(C)=O)c1ccc([N+](=O)[O-])o1`, the Potency was 49.4 µM (active).

For `O=C[C@H](O)[C@H](O)[C@H](O)CO`, the Potency result was “inactive”.

In the case of `C=CC(C)C#N` (stereo not given), the Potency entry was “inactive”.

For the molecule `CCOC(=O)C1=C(C)NC(C)=C(C(=O)OCC)C1c1ccccc1/C=C/C(=O)OC(C)(C)C`, the Potency entry is “inactive”.

As to `Cc1cn[nH]c1`, the Potency result was “inactive”.

Regarding `OCCC(O)CO` (stereo not given), the Potency entry was “inactive”.

Regarding `C/C=C/C(=O)C1=C(C)CCCC1(C)C`, the Potency entry was “inactive”.

On to `Clc1cc(Cl)c(-c2c(Cl)c(Cl)cc(Cl)c2Cl)cc1Cl`, for which the Potency entry is “inactive”.

For the molecule `CCN(CC)c1cccc(C)c1`, the Potency result is “inactive”.

Consider `CCN(CC)CCOC(=O)C1(C2CCCCC2)CCCCC1`, for which the Potency entry was “inactive”.

(Values after PubChem BioAssay (Tox21).)
